This is part of a sample that, as a whole, favours compounds with a hit. Of some 83,000 tested, about 20% had one in any assay.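 Percent growth is the endpoint: 0 to 100 indicates growth inhibition (40 means 60% inhibition), 0 means no net growth, and negative values indicate cell death.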 Unmarked numbers belong to inactive results. The source made the active and inactive calls.
tested on: T-47D breast; experiment: NCI-60 one-dose screen, 48 h (100 = growth as untreated, 0 = no growth, -100 = all killed); conditions: 10 µM unless noted
Procedure: Growth inhibition of the T-47D human tumor cell line is measured as a screen for anti-cancer activity. Cells are grown in 96 well plates and exposed to the test compound for 48 hours. Compounds are tested at a single concentration, which is 10^-5 M for most compounds. The reported endpoint is percent growth (GI% or GIPRCNT), where numbers from 0 - 100% represent growth inhibition, and numbers from -100% - 0 represent cell death. For example, a value of 40 represents 60% growth inhibition. A value of 0 means no net growth occurred over the course of the experiment. A value of -40 indicates 40% of cells at the beginning of the experiment died by the end of the experiment. A value of -100 means all cells are dead at the end of the experiment.
NCI-60 Human Tumor Cell Lines Screen was performed using the standard one-dose NCI protocol, which is described in more detail at https://dtp.cancer.gov/discovery_development/nci-60/default.htm.
Compounds with GIPRCNT values below 10 were considered active. Activity score was based on GIPRCNT using the following formula: […]
Score is 0 for GIPRCNT values of 100 or above, 50 for GIPRCNT values of 0, and 100 for GIPRCNT values of -100.

| Structure (SMILES) | growth |
| --- | --- |
| O=[N+]([O-])c1cccc(/C=C/c2ccc3ccccc3n2)c1 | 79.5% |
| Fc1cc2[nH]ncc2c2c3c(c(-c4cn[nH]c4)nc12)CCCC3 | -19.3% (active) |
| CCOC(=O)c1nn(C2CCCCO2)c2ccc(NC(=O)CSc3nc4ccccc4c(=O)[nH]3)cc12 (stereo not given) | 99.1% |
| CC1(C)CC[C@]23CC[C@]4(C)[C@H](CC[C@@H]5[C@@]6(C)C/C(=C/c7cccnc7)C(=O)C(C)(C)[C@@H]6CC[C@]54C)[C@H]2[C@H]1OC3=O | 23.5% [100 µM] |
| COCCCNc1nc(NC(=O)c2cc(OC)cc(OC)c2)cc(-c2cccnc2)n1 | 63.8% |
| O=C1/C(=C\c2cccn2Cc2ccccc2)c2ccccc2N1c1c(Cl)cccc1Cl | -35.7% (active) |
| CN(C)c1cc(NN=C(c2ccc(O)cc2)c2ccc(O)cc2)c([N+](=O)[O-])cc1[N+](=O)[O-] | 19.1% |
| COc1ccc(C2NC(=O)C(C#N)c3c2sc2c(F)cccc32)cc1 (stereo not given) | 80.2% |
| Ic1ccc2[nH]cc(SSc3c[nH]c4ccc(I)cc34)c2c1 | 26.7% |
| CC[C@@](C)(NC(=O)[C@H](C)NC(=O)CCNC(=O)C(C)(C)NC(=O)[C@H](C)NC(=O)[C@@H]1CCCN1C(=O)[C@@](C)(CC)NC(=O)[C@H](Cc1ccccc1)NC(=O)C1CCCN1C(=O)C(C)(C)NC(=O)C1CCCN1C(=O)C(C)(C)NC(C)=O)C(=O)NCCC(=O)N[C@@H](CC(C)C)C(=O)NC(C)(C)C(=O)NCCC(=O)N[C@@H](CC(C)C)C(=O)NC(C)(C)C(=O)NC(C)(C)C(=O)N[C@@H](CC(C)C)C(=O)NCCC(=O)NCO (stereo not given in full) | -66.9% (active) |
| CN(C)C(=S)Sc1ccc([N+](=O)[O-])cc1[N+](=O)[O-] | -34.7% (active) |
| COc1ccc(-c2ccc(NNC(=O)c3ccc(F)cc3)nn2)cc1OC | 20% |
| COc1ccc(-c2cc(-c3ccc(Cl)cc3)nc(NCCCCNc3ccnc4cc(Cl)ccc34)n2)cc1 | 78.1% |
| CC1(C)CC[C@]23CC[C@]4(C)[C@H](CC[C@@H]5[C@@]6(C)C/C(=C/c7ccncc7)C(=O)C(C)(C)[C@@H]6CC[C@]54C)[C@H]2[C@H]1OC3=O | 62.6% [100 µM] |
| O=C(N=c1n(-c2ccccc2)nc2n1CCN2C1=NCCN1C(=O)c1ccc(Cl)cc1)c1ccc(Cl)cc1 | 50.1% |
| CCCCCCCCCCCCCC[n+]1cccc(C(N)=O)c1 | 49.8% |
| CC1=CCc2ccccc21 | 96.8% |
| OC(c1ccc(Cl)cc1)(c1ccc(Cl)cc1)C(O)(c1ccc(Cl)cc1)c1ccc(Cl)cc1 | 32.9% |
| COc1ccc2nc3c(cc2c1)C(=O)CC(C(F)(F)F)C3 (stereo not given) | 41.1% |
| C#C[C@]1(O)CC[C@H]2[C@@H]3CC=C4c5nc(N)sc5CC[C@]4(C)[C@H]3CC[C@@]21C | 58.2% |

| Structure (SMILES) | growth |
| --- | --- |
| CC(C)C1=NOC(=O)C1=Cc1cn(-c2ccccc2)nc1-c1ccc(Br)cc1 | 74.8% |
| C=CCc1nc2ccccc2s1 | 75.5% |
| COc1ccc(-c2cc(-c3ccc(Cl)cc3)nc(SCCCCCCC(=O)NO)n2)cc1 | -2.44% (active) |
| CC1(C)CC[C@]2(C(=O)O)CC[C@]3(C)[C@H](CC[C@@H]4[C@@]5(C)CCC(=O)C(C)(C)[C@@H]5CC[C@]43C)[C@H]2[C@H]1OC(=O)C(F)(F)F | -25.2% [100 µM] (active) |
| O=C(Oc1ccc(Cl)cc1[N+](=O)[O-])Oc1ccc(Cl)cc1[N+](=O)[O-] | 115% |
| CC[C@]12C=CCN3CC[C@@]4(c5ccc(OC)cc5N(C)[C@H]4[C@@](O)(C(=O)OC)[C@@H]1OC(=O)CCC(=O)O[C@H]1CC[C@H]4[C@@H]5CCC6=CC(=O)CC[C@@H]6[C@H]5CC[C@]14C)[C@@H]32 | 21.6% [100 µM] |
| C#CCC(C(=O)OCC)C(=O)OCC | 114% |
| c1ccc(-c2nnc(-c3c[nH]c4ncccc34)s2)cc1 | 40.5% |
| COC(=O)[C@]1(C)CC[C@]2(C)CC[C@]3(C)C(=CC(=O)[C@@H]4[C@@]5(C)CCC(=O)NC(C)(C)[C@@H]5CC[C@]43C)[C@@H]2C1 | -10.7% [100 µM] (active) |
| CCCN1CC(c2ccc(OC)c(OC)c2)=C(c2cn(C(=O)OCC)c3ccccc23)C1=O | 36.5% |
| CC(=O)n1cc(C=O)c2ccccc21 | 98.8% |
| COc1cccc(-c2[nH]c(=S)ncc2C(=O)c2ccccc2)c1 | 104% |
| COc1ccc2c(c1)c(-c1noc(-c3cn(C)c4ncc(F)cc34)n1)cn2C | 76.8% |
| Clc1ccc(/C=N/Nc2nc3ccccc3s2)c(Cl)c1 | 74.4% |
| Cc1cc(SC#N)ncn1 | 104% |
| Cn1cc(-c2noc(-c3cn(C)c4ncc(F)cc34)n2)c2cc(Br)ccc21 | 25.2% |
| Cc1ccc(NCCN2CCCCC2)c2c(=O)c3ccccc3sc12 | 28.7% |
| CCCC[C@@H](C=O)NC(=O)[C@H](CC(C)C)NC(=O)[C@H](CC(C)C)NC(=O)OCc1ccccc1 | -42.7% (active) |
| CC(C)(C)c1cc(C(=O)Nc2cc3ccccc3cc2C(=O)NCCN)cc(C(C)(C)C)c1 | -69% (active) |
| O=C(CCNCc1ccccc1)c1ccccc1 | 104% |

From PubChem BioAssay (NCI)
